In PubChem BioAssay AID493170 (National Center for Advancing Translational Sciences (NCATS), 2011):
Results filed as inconclusive are left out. A call without a number means that no potency is given here. Activity calls are given as the source filed them. The call rests on the fitted dose curve; in most records, active means well fitted inhibition curve with a large enough effect; inconclusive means small, poorly fitted or top-dose-only effect, or effect the other way; inactive means flat fitted curve, though single readings scatter.

biological target: Ubiquitin carboxyl-terminal hydrolase 2 (Homo sapiens) (UniProt O75604); assay: Ub-rhodamine 110 based assay for inhibitors Ubiquitin-specific Protease USP2a; settings: USP2a Ub-rhodamine110 cleavage, fluorescence; series mostly up to 38.3 µM; further: nearly all actives have a fitted effect of over 50% in size
Sequence (O75604 whole entry, looked up): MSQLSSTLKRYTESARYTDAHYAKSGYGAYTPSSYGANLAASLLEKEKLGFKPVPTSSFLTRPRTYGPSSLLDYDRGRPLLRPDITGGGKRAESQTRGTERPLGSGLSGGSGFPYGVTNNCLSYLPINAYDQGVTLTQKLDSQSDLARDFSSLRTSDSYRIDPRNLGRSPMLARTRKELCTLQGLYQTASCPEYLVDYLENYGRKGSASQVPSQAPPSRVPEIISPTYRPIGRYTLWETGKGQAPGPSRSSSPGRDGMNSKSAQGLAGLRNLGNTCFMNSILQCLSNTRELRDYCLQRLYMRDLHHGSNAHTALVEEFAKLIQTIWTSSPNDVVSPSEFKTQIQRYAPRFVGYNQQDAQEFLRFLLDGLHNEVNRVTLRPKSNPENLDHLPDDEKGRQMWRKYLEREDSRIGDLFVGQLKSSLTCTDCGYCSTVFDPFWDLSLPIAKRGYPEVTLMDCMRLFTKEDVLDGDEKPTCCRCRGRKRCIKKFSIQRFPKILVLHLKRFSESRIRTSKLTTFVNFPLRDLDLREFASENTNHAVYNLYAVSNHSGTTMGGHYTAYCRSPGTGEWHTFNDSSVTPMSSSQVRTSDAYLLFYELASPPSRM
Method in brief: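 5 nM USP2a preincubated with compounds for 30 min at RT in 20 mM Tris-HCl pH 8.0, 2 mM CaCl2, 2 mM beta-mercaptoethanol, 0.05% CHAPS. Cleavage of 150 nM Ub-rhodamine 110 read kinetically (Ex 485/Em 531) for 7 min.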
Potency means the concentration at half of the fitted maximal effect.

SMILES	Potency
Cc1cc(C(=O)Nc2ccccc2N2CCOCC2)c2ccccc2n1	inactive
O=C(Nc1ccc(Nc2ccncc2)cc1)c1ccc(Nc2ccnc3ccc([N+](=O)[O-])cc23)cc1	7.08 µM (active)
COCCn1c(SCC(=O)Nc2cc(C)on2)nnc1-c1ccccc1	inactive
COc1ccc(OC)c(Nc2ccc(Nc3cc(OC)ccc3OC)nn2)c1	inactive
O=C(NC(=S)N1CCCc2ccccc21)c1ccc([N+](=O)[O-])cc1	inactive
COC(=O)c1[nH]c(=O)c2ccccc2c1OCc1ccccc1	inactive
COC(=O)CSc1nnc(NC(=O)C2CC(=O)N(c3ccc(F)cc3)C2)s1 (stereo not drawn)	11.2 µM (active)
C=CCn1c(N)c(C(=O)NCc2cccnc2)sc1=S	inactive
COc1ccc(-c2nnn(CC(=O)N3CCOCC3)n2)cc1	inactive
COc1ccc(NC(=O)CSc2ncccc2C(=O)OC(C)C)cc1OC	inactive
O=C(CSc1ccc(Br)c2cccc(Cl)c12)Nc1ccc(S(=O)(=O)Nc2nccs2)cc1	3.55 µM (active)
Cc1cc(-c2csc(NCc3ccccc3)n2)c(C)n1C	8.91 µM (active)
Cc1ccc(C(=O)O/N=C/c2c(C(F)(F)F)nn(C)c2Sc2ccc(Cl)cc2)cc1	inactive
Cc1ccc(C(=O)COC(=O)CNC(=O)CN2C(=O)c3ccccc3C2=O)cc1	inactive
CCOC(=O)C1CCCN(CC(=O)Nc2c(C(=O)OC)[nH]c3ccc(C)cc23)C1 (stereo not drawn)	inactive
Cc1ccc(N2CN=c3s/c(=C\c4cccnc4)c(=O)n3C2)cc1	inactive
Cc1ccc(NC(=O)COC(=O)c2ccc(NC(=O)CC#N)cc2)cc1S(=O)(=O)N1CCOCC1	10 µM (active)
COc1ccc(-n2c(O)c(/C=N/n3cnnc3)c3ccccc3c2=O)cc1	inactive
CCCOc1ccc(/C=C2\SC(=S)N(CC3CCCO3)C2=O)cc1 (stereo not drawn)	inactive
CCc1cc(C(=O)N=Nc2c(O)[nH]c3ccc([N+](=O)[O-])cc23)c2ccccc2n1	11.2 µM (active)
COc1cccc(C(=O)NCc2ccc3[nH]c(C)cc3c2)c1	inactive
COc1ccc(CCN2C(=O)/C(=C\c3ccco3)SC2=S)cc1OC	inactive
N#Cc1cc(Sc2ccccn2)c(Sc2ccccn2)cc1C#N	inactive
